The results in this text go back to PubChem BioAssay (NCI).

About 83,000 compounds went through this panel and 20% of them were active in at least one assay; those are over-represented in the sample as a whole.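 Each cell line was grown in a 96-well plate and treated with one concentration of compound for 48 hours. Values below 10 were considered active.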 Unmarked numbers belong to inactive results. Calls of active or inactive are those of the source.

Common to all, as to test: NCI-60 one-dose screen, 48 h (100 = growth as untreated, 0 = no growth, -100 = all killed)
Common to all, as to conditions: 10 µM unless noted

The subject of test [1] is DU-145 prostate.
Test [2] relates to K-562 leukemia.
Test [3] concerns MALME-3M melanoma.
The test system of test [4] is MDA-MB-231 breast.
Test [5] has as its system RXF 393 renal.
Test [6] deals with SF-268 CNS.
Test [7] relates to SF-295 CNS.
Test [8] deals with SF-539 CNS.
The subject of test [9] is UACC-257 melanoma.
Test [10] relates to M14 melanoma.
Test [11] concerns HT29 colon.
Test [12] deals with SNB-75 CNS.
The subject of test [13] is SNB-19 CNS.
Test [14] concerns U251 CNS.
In test [15] the test system is PC-3 prostate.
Test [16] relates to SK-MEL-5 melanoma.
Test [17] concerns UACC-62 melanoma.
The subject of test [18] is LOX IMVI melanoma.
The subject of test [19] is SK-MEL-28 melanoma.

Consider `CS(=O)(=O)c1ccc(-c2cnn3ccc(-c4cccc(S(=O)(=O)C5CC5)c4)nc23)cc1`, for which the growth in [1] is 61.7%; in test [2] it was 78%; in test [3], 50.2%; in test [4], 53%; in [5], 22.2%; in test [6], 45.5%. Also, the growth in test [7] was 56.9%; in test [8], 60.8%; in test [9] it was 58.3%; in test [10], 64.3%; in test [11] it was 34%; in [12], 14%. The growth in [13] is 67.3%; in test [14], 68.7%; in [15], 40.3%; in test [16] it was 63.2%; in test [17] it was 53.3%; in test [18] it was 44.1%. Moreover, in [19], the growth was 69.7%.

For `O=c1[nH]c(Cc2nc3ccccc3s2)nc2cc(Br)ccc12`, the growth in test [1] is 70.5%; in [2], 23.2%; in [3], 90.7%; in test [4], 65.6%; in [5] it was 104%; in [6], 61%. Further, the growth is 76.5% in test [7]; 90.3% in test [8]; 72.2% in test [9]; 35.2% in test [10]; 43.7% in test [11]; 82.1% in [12]. For the same molecule, the growth is 82.2% in test [13]; 81.9% in test [14]; 60.9% in test [15]; 80.6% in [16]; 2.81% (active) in [17]; 27.8% in test [18]. Also, the growth in test [19] is 55.1%.

Turning to `CCC(=C(c1ccc(OCCN2CCCCC2)cc1)c1ccc(OCCN2CCCCC2)cc1)c1ccc(Cl)cc1`, the growth in test [1] was -89.8% (active); in test [2], -37% (active); in test [3], -83.4% (active); in [4] it was -90.1% (active); in [5] it was -81.4% (active); in test [6], -72.1% (active). In addition, the growth is -89.7% (active) in [7]; -97.3% (active) in [8]; -76.9% (active) in test [9]; -83.1% (active) in test [10]; -74.6% (active) in test [11]; -96.4% (active) in test [12]. In addition, the growth was -94.5% (active) in test [13]; -82.2% (active) in test [14]; -81.2% (active) in [15]; -96.8% (active) in test [16]; -89.7% (active) in [17]; -84.8% (active) in [18]. Besides, the growth in test [19] is -97% (active).

With `Cc1nc2sc(C(=O)Nc3ccc(Br)cc3)c(N)c2cc1C(O)c1ccccc1` (centres undefined), the growth in test [1] was 81.7%; in test [2], 12.1%; in test [3] it was 63.9%; in [4], 57.9%; in [5], 86.6%; in [6], 75.8%. Besides, the growth in test [7] is 69.5%; in [8] it was 66.7%; in [9], 61.8%; in test [10] it was 38.9%; in [11], 36.7%; in [12], 62.6%. For the same molecule, the growth in test [13] is 67.7%; in [14], 54%; in [15], 61.4%; in [16] it was 39.9%; in test [17], 41.8%; in test [18], 61.3%. Besides, the growth in [19] was 67.8%.

Take `CSc1nc(N)c(NS(=O)(=O)c2ccc(C(C)=O)cc2)c(=O)[nH]1`: the growth in test [1] was 110%; in test [2] it was 96%; in [3], 100%; in test [4], 104%; in test [5], 96.9%; in test [6], 99.9%. In addition, the growth in test [7] was 97.3%; in test [8], 112%; in [9], 105%; in test [10] it was 89.3%; in test [11] it was 103%; in test [12] it was 87.6%. In addition, the growth in test [13] is 107%; in test [14], 112%; in test [15], 102%; in test [16], 97.5%; in test [18], 101%; in [19], 104%.

Turning to `COc1ccc(NC(=O)c2sc3nc(C)c(C(=O)/C=C/c4ccccc4)cc3c2N)cc1`, the growth in test [1] is 26.5%; in [2], 14.4%; in test [3] it was 97.3%; in [4] it was 60.8%; in test [5] it was -1.08% (active); in test [6], 28.7%. Also, the growth in [7] was 48.8%; in test [8], 38.2%; in test [9] it was 98.3%; in test [10], 61.5%; in [11], 0.196% (active); in test [12] it was 12.2%. Further, the growth in test [13] was 10.6%; in test [15] it was 52.6%; in test [16], 74.3%; in test [17], 51.8%; in test [18], -74.7% (active); in test [19] it was 85.7%.

For the molecule `CCOC(=O)c1cc2c(n1Cc1cc(OC)c(OC)c(OC)c1)-c1nc(N)sc1CCC2`, the growth in test [1] is 79.1%; in test [2] it was 24.6%; in test [3] it was 69.5%; in [4] it was 51.6%; in test [5], 54.9%; in test [6] it was 70.5%. Moreover, the growth in test [7] was 26%; in test [8] it was 62.5%; in [9], 43.9%; in [10], 25.6%; in test [11], 19.3%; in test [12], 60.3%. Besides, the growth was 61.3% in [13]; 38.9% in [14]; 26.3% in test [15]; 19.6% in test [16]; 35.5% in [17]; 48.5% in [18]. Also, the growth in test [19] was 69.4%.

Regarding `O=C(NCc1ccc(Cl)cc1Cl)C1CCC(=O)N1c1cccs1` (centres undefined), the growth in test [1] was 108%; in test [2], 108%; in [3], 96.3%; in [4], 96.5%; in test [5], 109%; in [6], 100%. Also, the growth in test [7] is 90.8%; in [8], 93.6%; in test [9], 90.8%; in test [10], 104%; in [11], 89.9%; in [13] it was 99.9%. Besides, the growth in [14] was 89.4%; in test [15] it was 87.4%; in test [16], 102%; in test [17], 80.7%; in test [18] it was 89.1%; in [19], 93.4%.
